According to PubChem BioAssay (NCI):
Several values for one entry are separate records, joined by “and”; a condition that tells them apart may be missing. Equal values may be shown once. The panel holds about 83,000 compounds, 20% with a hit somewhere; the sample as a whole holds those more often.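 Negative percent growth values reflect cell death: -40 means 40% of the cells present at the start died, and -100 means all died.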 Activity calls are given as the source filed them. Rule for the calls: active = growth percent below 10; inactive = the rest.

Assays:
Assay in all cases: NCI-60 one-dose screen, 48 h (100 = growth as untreated, 0 = no growth, -100 = all killed)
HCT-15 colon = tested on: HCT-15 colon
HT29 colon = conditions: 10 µM unless noted
SNB-75 CNS = tested on: SNB-75 CNS
SNB-19 CNS = tested on: SNB-19 CNS
U251 CNS = tested on: U251 CNS
PC-3 prostate = conditions: 10 µM unless noted
SK-MEL-5 melanoma = tested on: SK-MEL-5 melanoma
UACC-62 melanoma = tested on: UACC-62 melanoma
LOX IMVI melanoma = tested on: LOX IMVI melanoma
SK-MEL-28 melanoma = conditions: 10 µM unless noted

Measured: growth

COc1ccc(N)cc1N
inactive: HCT-15 colon; 10 µM unless noted 102% | HT29 colon 113% | SNB-75 CNS; 10 µM unless noted 88.7% | SNB-19 CNS; 10 µM unless noted 101% | U251 CNS; 10 µM unless noted 106% | PC-3 prostate 88.2% | SK-MEL-5 melanoma; 10 µM unless noted 105% | UACC-62 melanoma; 10 µM unless noted 105% | LOX IMVI melanoma; 10 µM unless noted 100% | SK-MEL-28 melanoma 120%

CCCn1cc2c3c(cccc31)[C@H]1C[C@@H](C)CN(C)[C@@H]1C2
inactive: HCT-15 colon; 10 µM unless noted 84.1% | HT29 colon 45% | SNB-75 CNS; 10 µM unless noted 58.2% | SNB-19 CNS; 10 µM unless noted 91.2% | U251 CNS; 10 µM unless noted 86.7% | PC-3 prostate 72.3% | SK-MEL-5 melanoma; 10 µM unless noted 113% | UACC-62 melanoma; 10 µM unless noted 93.2% | LOX IMVI melanoma; 10 µM unless noted 88.5% | SK-MEL-28 melanoma 97.7%

O=Cc1cn(Cc2ccccc2)c2ccccc12
inactive: HCT-15 colon; 10 µM unless noted 106% | HT29 colon 92% | SNB-75 CNS; 10 µM unless noted 67.8% | SNB-19 CNS; 10 µM unless noted 93.8% | U251 CNS; 10 µM unless noted 68.5% | PC-3 prostate 95% | SK-MEL-5 melanoma; 10 µM unless noted 85.5% | UACC-62 melanoma; 10 µM unless noted 32.6% | LOX IMVI melanoma; 10 µM unless noted 79.4% | SK-MEL-28 melanoma 216%

CCC1CCC(=O)O1 (stereo not drawn)
inactive: HCT-15 colon; 10 µM unless noted 98.1% and 105% | HT29 colon 107% and 110% | SNB-75 CNS; 10 µM unless noted 86% and 96.4% | SNB-19 CNS; 10 µM unless noted 115% and 113% | U251 CNS; 10 µM unless noted 97% and 108% | PC-3 prostate 97.8% and 105% | SK-MEL-5 melanoma; 10 µM unless noted 103% and 104% | UACC-62 melanoma; 10 µM unless noted 114% | LOX IMVI melanoma; 10 µM unless noted 97.5% and 103% | SK-MEL-28 melanoma 104% and 115%

Cc1cc2c(cc1-c1ccnc(/C=C/C(=O)O)c1)C(C)(C)CCC2(C)C
inactive: HCT-15 colon; 10 µM unless noted 86.1% | HT29 colon 97.9% | SNB-75 CNS; 10 µM unless noted 80.3% | SNB-19 CNS; 10 µM unless noted 90.7% | U251 CNS; 10 µM unless noted 84.1% | PC-3 prostate 86.8% | SK-MEL-5 melanoma; 10 µM unless noted 67.9% | UACC-62 melanoma; 10 µM unless noted 72.2% | LOX IMVI melanoma; 10 µM unless noted 46.9% | SK-MEL-28 melanoma 92.9%

O=C(O)CCCc1ccc(N(CCCl)CCCl)cc1
active: SNB-75 CNS; 75 µM 3.53%
inactive: HCT-15 colon; 10 µM 86.1% and 95.5% | HCT-15 colon; 75 µM 46.3% | SNB-75 CNS; 10 µM 88.9% and 90.1% | SNB-19 CNS; 10 µM 102% and 95.9% | SNB-19 CNS; 75 µM 32.9% | U251 CNS; 10 µM 85.1% and 84% | U251 CNS; 75 µM 30% | SK-MEL-5 melanoma; 10 µM 93% and 88.4% | SK-MEL-5 melanoma; 75 µM 38.6% | UACC-62 melanoma; 10 µM 82.7% and 78.8% | UACC-62 melanoma; 75 µM 28.6% | LOX IMVI melanoma; 10 µM 83.1% and 80.2% | LOX IMVI melanoma; 75 µM 26.7% | SK-MEL-28 melanoma 99.3%

COC1C(O)CC(OC2CC(Oc3cc4cc5c(c(O)c4c(O)c3C)C(=O)[C@@H](OC3CC(OC4CC(OC6CC(C)(O)C(OC(C)=O)C(C)O6)C(O)C(C)O4)C(O)C(C)O3)[C@H]([C@H](OC)C(=O)[C@@H](O)[C@@H](C)O)C5)OC(C)C2OC(C)=O)OC1C (stereo partly drawn)
active: HCT-15 colon; 10 µM unless noted 1.5% | HT29 colon -23.2% | SNB-75 CNS; 10 µM unless noted -61.8% | SNB-19 CNS; 10 µM unless noted 5.7% | U251 CNS; 10 µM unless noted 4.79% | PC-3 prostate -11.5% | SK-MEL-5 melanoma; 10 µM unless noted -93.8% | UACC-62 melanoma; 10 µM unless noted -83% | LOX IMVI melanoma; 10 µM unless noted 3.81%

COc1cc2c(cc1OC)-c1c3c(cc4c1[C@@H](C2)N(C)CC4)OCO3
inactive: HCT-15 colon; 10 µM unless noted 29% | HT29 colon 29% | SNB-75 CNS; 10 µM unless noted 57.9% | SNB-19 CNS; 10 µM unless noted 48.4% | U251 CNS; 10 µM unless noted 39.3% | PC-3 prostate 39.8% | SK-MEL-5 melanoma; 10 µM unless noted 57.9% | UACC-62 melanoma; 10 µM unless noted 45.2% | LOX IMVI melanoma; 10 µM unless noted 26.2%

O=[N+]([O-])c1ccc(OCc2ccc(S(=O)(=O)F)c(Cl)c2)c(Cl)c1
inactive: HCT-15 colon; 10 µM unless noted 84.6% | HT29 colon 99.2% | SNB-75 CNS; 10 µM unless noted 92.8% | SNB-19 CNS; 10 µM unless noted 108% | U251 CNS; 10 µM unless noted 107% | PC-3 prostate 91.4% | SK-MEL-5 melanoma; 10 µM unless noted 99.6% | UACC-62 melanoma; 10 µM unless noted 92.6% | LOX IMVI melanoma; 10 µM unless noted 93% | SK-MEL-28 melanoma 119%

CCCC(C)SP(=S)(SC(C)CCC)SC(C)CCC (stereo not drawn)
inactive: HCT-15 colon; 10 µM unless noted 103% | HT29 colon 100% | SNB-75 CNS; 10 µM unless noted 106% | SNB-19 CNS; 10 µM unless noted 108% | U251 CNS; 10 µM unless noted 103% | PC-3 prostate 99.8% | SK-MEL-5 melanoma; 10 µM unless noted 91.9% | UACC-62 melanoma; 10 µM unless noted 101% | LOX IMVI melanoma; 10 µM unless noted 93.6% | SK-MEL-28 melanoma 107%

CC1(C)C=Cc2c(ccc3c2[N+]([O-])=C2C3=C[C@@]34NC(=O)[C@]5(CCCN5C3=O)C[C@@H]4C2(C)C)O1
inactive: HCT-15 colon; 10 µM unless noted 46.8% | HT29 colon 24.6% | SNB-75 CNS; 10 µM unless noted 62.1% | SNB-19 CNS; 10 µM unless noted 50.7% | U251 CNS; 10 µM unless noted 35.3% | PC-3 prostate 45.5% | SK-MEL-5 melanoma; 10 µM unless noted 19.2% | UACC-62 melanoma; 10 µM unless noted 64.6% | LOX IMVI melanoma; 10 µM unless noted 27.6% | SK-MEL-28 melanoma 71.1%
